# CHRM1 antagonist = antagonists of human M1 muscarinic receptor | P11229 | CHO-K1 hM1, Fluo-8 calcium fluorescence, ACh EC80 antagonist | inhibition, % at 3 µM | hit rate 1.3% among 360,000;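 active = percent inhibition above its own plate's cutoff, namely the mean of that plate's compound wells plus 3 SD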;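 note: peak over basal fluorescence ratio during 140 s after agonist addition; 0% = ACh EC80 plus DMSO and 100% = DMSO alone without agonist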
# Target sequence (P11229 whole entry, looked up): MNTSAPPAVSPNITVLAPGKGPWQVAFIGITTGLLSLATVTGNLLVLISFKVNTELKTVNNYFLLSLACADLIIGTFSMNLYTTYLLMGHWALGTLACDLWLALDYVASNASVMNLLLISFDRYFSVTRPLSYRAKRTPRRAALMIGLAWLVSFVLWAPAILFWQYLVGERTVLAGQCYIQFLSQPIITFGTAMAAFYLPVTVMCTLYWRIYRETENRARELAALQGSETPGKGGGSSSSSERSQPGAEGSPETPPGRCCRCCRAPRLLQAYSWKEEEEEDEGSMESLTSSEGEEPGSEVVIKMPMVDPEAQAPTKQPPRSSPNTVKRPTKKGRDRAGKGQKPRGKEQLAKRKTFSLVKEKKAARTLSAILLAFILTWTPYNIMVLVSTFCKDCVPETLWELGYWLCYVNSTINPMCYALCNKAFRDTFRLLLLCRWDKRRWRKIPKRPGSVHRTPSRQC
# M1 PAM parental = nonselective activator or artifact in parental CHO-K1 calcium assay; ATP EC20, Fluo-8 calcium fluorescence; 0% at ATP EC20, 100% at ATP max; activation, % at 3 µM; hit rate 0.02% among 360,000; AID 602247;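 active = activation above the run cutoff, the mean activation of all test compounds plus 3 SD, cut at about 40% in these data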;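 note: peak over basal fluorescence ratio in a 140 s read after ATP addition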
# CHRM1 agonist = activates human CHRM1 receptor; hit rate 0.33% among 360,000; AID 588814; CHO-K1 hM1, Fluo-8 calcium fluorescence, agonist mode; 0% DMSO, 100% acetylcholine EC100; activation, % at 3 µM; P11229;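 active = activation above the run's mean compound activation plus 3 SD, cut at about 16% in these data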;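 note: peak over basal fluorescence ratio within a 140 s kinetic read after compound addition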
# M1 ag parental = M1 agonist counterscreen hit in parental CHO-K1 cells. Fluo-8 calcium fluorescence; scaled to maximal ATP response, vehicle zero. activation, % at 3 µM. hit rate 0.48% among 360,000. AID 602248; in the data active = activation above about 15%;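 note: untransfected CHO-K1 host cells lacking M1 receptor as counterscreen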
# M1 PAM = positive allosteric modulators of human M1 muscarinic receptor; AID 588819; hit rate 0.088% among 360,000; CHO-K1 hM1, Fluo-8 calcium fluorescence, ACh EC20; 0% = ACh EC20, 100% = maximal ACh; P11229; activation, % at 3 µM; in the data active = activation above about 19%, passing the limit was not always enough
# CHO-K1 Ca antag = nonselective inhibitor or artifact in parental CHO-K1 cells; ATP-induced calcium, Fluo-8 fluorescence; inhibition, % at 3 µM; hit rate 0.6% among 360,000;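 active = inhibition above a per-plate cutoff, the plate's mean sample inhibition plus 3 SD, cut at about 24% in these data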;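 note: 0% = DMSO plus EC80 ATP and 100% = DMSO alone without ATP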
# * = called active by the depositor. The list is not random: actives were taken first. Their share in the collection is about 2.4%.
SMILES,CHRM1 antagonist,M1 PAM parental,CHRM1 agonist,M1 ag parental,M1 PAM,CHO-K1 Ca antag
Cc1oc(-c2cccs2)nc1CNC[C@H]1O[C@@H](n2cnc3c(N)ncnc32)[C@H](O)[C@@H]1O,0.4,11.3,-1.2,0.5,-0.8,-9.4
O=C(Cc1ccccc1F)c1ccc(O)cc1O,7.3,5.9,-5.6,19.4*,-4.9,7.6
Cc1ccccc1CN1C(=O)/C(=C\c2ccc(C(=O)NCCN3CCOCC3)cc2)Sc2ccccc21,-1.4,6.4,-1.3,2.3,4.0,-4.0
O=C(COc1ccc(C(=O)c2ccccc2)cc1)Nc1cccnc1,24.8,-4.2,-1.5,19.5*,-14.3,18.5
Fc1cccc(Cc2noc(CN3CCSCC3)n2)c1,-8.4,16.6,-9.1,1.0,10.8,-20.0
CCOC(=O)c1cc(C)n(CCCN2CCOCC2)c1C,34.8*,-4.6,-7.3,0.5,-19.0,-10.9
O=C(Cc1ccccc1)NC1CCCCC1,-2.5,17.5,-4.8,0.2,5.1,-1.7
O=C(O)c1cc(Cl)ccc1-c1ccc(/C=C/c2cc(C(F)(F)F)[nH]c(=O)n2)o1,14.5,-20.7,11.3,26.0*,-14.7,15.2
CCOC(=O)c1c(N)sn(-c2ccccc2C)c1=S,33.7*,-2.0,-3.6,0.4,-9.4,2.4
NC1=NC2(CCN(Cc3ccccc3)CC2)n2c(nc3ccccc32)N1,-3.0,-8.1,-6.2,-0.6,-4.5,29.3*
Cn1c(N)c(C(=O)COC(=O)c2cccc(S(=O)(=O)N3CCCCC3)c2)c(=O)n(C)c1=O,-0.2,-9.6,-7.0,0.1,-3.5,29.3*
CN(C)CC#CCC(O)(c1ccccc1)C1CCCCC1 (stereo not given),100.3*,11.9,-8.6,0.5,-26.1,-2.1
CSc1ncc(CN2CCN(C3CCCC3)C(CCO)C2)cn1 (stereo not given),33.5*,15.5,-6.3,12.9,-18.3,-2.1
N#Cc1cc([N+](=O)[O-])ccc1N1CCN(c2ccccc2O)CC1,9.1,-7.7,-3.8,12.6,-4.7,-9.1
CCN(c1ccccc1)S(=O)(=O)c1cccc(C(=O)NCC(c2cccs2)N(C)C)c1 (stereo not given),52.3*,20.3,-5.3,2.8,-24.2,-14.4
Cc1nn(CC(=O)NCc2ccc(C(=O)O)cc2)c(C)c1[N+](=O)[O-],-3.3,-14.7,-1.4,1.8,-8.5,24.1*
CC1CCC(NC(=O)C2COc3ccccc3O2)CC1 (stereo not given),-5.3,-8.4,-6.3,-0.6,2.2,20.6
O=C(NCCCN1CCOCC1)c1ccc2c(c1)N(Cc1c(F)cccc1Cl)C(=O)CS2,99.6*,-12.9,-11.4,1.8,-33.4,-0.8
Cc1cc(C)c(N=C2SCC(=O)N2Cc2ccco2)c(C)c1,-7.2,21.6,1.7,2.7,5.1,-9.1
COc1cc(C(=O)OCC(=O)N2CC(C)OC(C)C2)cc(OC)c1OC (stereo not given),1.1,-1.4,-2.2,0.5,2.3,0.4
CC(=O)c1c(N2CCN(C)CC2)nc(=S)n(Cc2ccccc2)c1C,-11.3,19.0,-10.1,0.8,0.1,-5.8
Cc1ccc(NS(=O)(=O)c2ccc(C(=O)N3CC(C)CC(C)C3)cc2)cc1 (stereo not given),52.9*,-6.3,60.5*,53.3*,-16.8,35.8*
CCCCCSc1nnc(N)s1,-19.8,17.9,-2.4,0.3,26.7*,-1.9
Cc1cccc(NC(=O)c2cc3ccccc3oc2=O)c1,-11.7,-19.6,-0.3,0.0,5.3,7.9
O=C(O)CC(CC(=O)NCC(O)c1ccccc1)c1ccccc1 (stereo not given),-8.5,-8.2,-3.0,1.1,5.1,-8.4
SMILES,CHRM1 antagonist,M1 PAM parental,CHRM1 agonist,M1 ag parental,M1 PAM,CHO-K1 Ca antag
COc1ccc(OC)c(NC(=O)Nc2ccc3[nH]ccc3c2)c1,-7.9,-8.1,5.2,-0.7,14.5,58.9*
CC1Cc2ccccc2N1C(=O)CSc1nc2c(c(=O)n(C)c(=O)n2C)n1Cc1ccccc1 (stereo not given),41.0*,5.5,-3.1,5.1,-17.7,1.4
O=C(O)COCC(=O)N1CCN(C(c2ccccc2)c2ccccc2)CC1,57.7*,2.7,-3.2,4.7,-22.2,6.3
CCN1CCN(c2ccc(N3CCN(S(=O)(=O)c4ccc(C)c([N+](=O)[O-])c4)CC3)nn2)CC1,28.6*,-10.3,-7.0,-0.5,-20.9,2.6
Cc1nnc2ccc(-c3cccc(NS(=O)(=O)c4ccccc4[N+](=O)[O-])c3)nn12,32.4*,11.8,-7.2,0.9,-24.4,-16.1
Cc1ccc(OCC(=O)Nc2ccc3c(c2)OCO3)c([N+](=O)[O-])n1,-6.6,19.8,-8.0,0.8,3.5,-0.6
CCN1CCN(S(=O)(=O)c2cc(OC)ccc2OC)CC1,9.6,-11.7,-4.2,0.3,-5.2,19.8
CC(C)(O)C#Cc1ccc(CN2CCN(C3CCCCC3)C(CCO)C2)cc1 (stereo not given),25.2*,-3.2,-10.7,4.3,-27.4,10.4
CC(C)(C)c1ccc(S(=O)(=O)NNC(=O)C2CCN(Cc3cccc(F)c3)CC2)cc1,-0.8,24.7,-4.7,22.8*,6.3,-5.1
Cc1cc(C)n2nc(S(=O)(=O)N(C)Cc3ccccc3)nc2n1,-10.4,5.1,-6.3,0.2,9.9,-0.1
CS(=O)(=O)N1CCCC(C(=O)Nc2cccc(F)c2)C1 (stereo not given),-35.0,17.1,2.2,0.3,32.0*,-9.8
CN(C)C(=O)Nc1ccccc1CC[N+](=O)[O-],-4.2,17.8,-3.8,-0.1,4.9,-8.5
Cc1cc(C)c2c(CN3CCN(Cc4ccc5c(c4)OCO5)CC3)cc(=O)oc2c1C,-11.9,15.6,-4.2,0.1,-7.9,-6.2
COc1cc2c(cc1OC)C(COc1ccc(C(C)C)cc1)NCC2 (stereo not given),39.5,-16.6,-3.7,3.9,-22.7,1.5
COc1ccc(CN(C)C(=O)c2cc(-c3ccccc3)nc3ccc(C)cc23)c(OC)c1OC,31.1,-11.1,-1.5,17.7*,-8.7,19.3
Cc1ccccc1C(=O)N1CCN(c2ccc(NC(=O)c3ccc4c(c3)OCCO4)cc2)CC1,18.2,-14.8,4.5,19.1*,-15.6,0.1
Cc1ccc(CCNC(=O)c2ccc(CS(=O)(=O)Cc3ccc(F)cc3)o2)cc1,-5.8,3.0,0.7,2.0,10.1,-14.3
COc1ccc(-c2nc3ccccc3c(=O)n2-c2c(C)n(C)n(-c3ccccc3)c2=O)cc1,-11.6,-22.2,-0.5,0.5,8.9,5.3
COc1cccc(N/C=C/C(=O)c2ccc(OC)c(OC)c2)c1,-10.1,12.1,-2.9,0.9,-0.3,-2.3
COC(=O)c1ccc(CN2CCCC(C(=O)c3cc(F)ccc3OC)C2)cc1 (stereo not given),1.0,2.9,9.5,-0.3,1.9,0.8

# Bioassay records as filed in PubChem.
